Shown are actives, neighbours in structure and some others; about 11% of the full set was active somewhere.
ALDH1A1 inh = inhibitors of human aldehyde dehydrogenase 1A1; P00352; Purified ALDH1A1, NADH fluorescence, propionaldehyde substrate; Potency, µM (highest dose often 75.3 µM), most hits filed as inhibitors; actives 7.3% (n = 220,000)
HPGD inh = inhibitors of human 15-hydroxyprostaglandin dehydrogenase (HPGD). P15428. purified HPGD, NADH fluorescence kinetic, PGE2 substrate. Potency, µM, hits mostly inhibitors. actives 4.3% (n = 150,000)
Target sequence (P15428 whole entry, looked up): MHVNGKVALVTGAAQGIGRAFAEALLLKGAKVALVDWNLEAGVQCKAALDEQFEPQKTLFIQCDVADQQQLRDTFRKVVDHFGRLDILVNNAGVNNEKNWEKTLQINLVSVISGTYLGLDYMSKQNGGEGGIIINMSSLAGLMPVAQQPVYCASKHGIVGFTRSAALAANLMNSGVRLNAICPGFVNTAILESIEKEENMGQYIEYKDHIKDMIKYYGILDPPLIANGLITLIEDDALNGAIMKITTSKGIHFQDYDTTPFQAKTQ
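20 nM HPGD preincubated 15 min at room temperature with compound in 50 mM Tris-HCl pH 8, 0.01% Tween 20. Started with 1 mM NAD+ and 30 uM prostaglandin E2; NADH fluorescence (360/450 nm) read 5 times over 30-s intervals, last minus first.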
PNC inhibitor = inhibitors of perinucleolar compartment assembly | PC3M PTB-GFP, PNC prevalence imaging, 16 h; hits give low values | activity change (PNC), negative = inhibition, % at 10 µM | actives 3.1% (n = 140,000);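 active = readout at or below -70, meaning at least 70% loss of cells showing the perinucleolar compartment, a nuclear body marking cancer cells; inconclusive = readout between -30 and a set limit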
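Compounds are pinned in duplicate onto adhered PC3M cells stably expressing GFP-tagged PTB and incubated 16 h at 37 C. Cells are then fixed, nuclei stained with Hoechst, and PNC-positive cells counted.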
Of the large screens only hits and unclear results are named; the others gave an inactive call. Unless noted, calls come from the whole dose curve; as a rule, active = well fitted inhibition curve with a large enough effect (not every such curve was filed as active); inconclusive = small, poorly fitted or top-dose-only effect, or another doubt; inactive = no such curve, though single readings can be large or run the other way.

O=C(CNC(=O)c1cccs1)OCC(=O)c1ccccc1	none
O=c1c2c3c(sc2nc2n1CCCCC2)CCCC3	ALDH1A1 inh 35µM, HPGD inh inconclusive
COc1ccc(N2CCN(Cc3nc4c(c(=O)n(C)c(=O)n4C)n3CCc3ccccc3)CC2)cc1	ALDH1A1 inh inconclusive
COc1ccccc1-c1n[nH]c(=S)n1-c1ccccc1	ALDH1A1 inh inconclusive, HPGD inh 31.6µM, PNC inhibitor inconclusive
Cc1cc(C)c(OCC(=O)Nc2nnn(C)n2)c(Br)c1	PNC inhibitor -100
COc1cc(C=NCC2OCCc3ccccc32)cc(OC)c1 (centres undefined)	ALDH1A1 inh 22.4µM
CC(=O)C1=C(O)CC(c2ccccc2)CC1=NCCc1c(C)[nH]c2ccc(C)cc12 (centres undefined)	ALDH1A1 inh inconclusive, PNC inhibitor -118.9
CCn1c(C2CCN(Cc3ccccc3)CC2)n[nH]c1=S	none (no result: HPGD inh, PNC inhibitor)
CC(C)c1nc(SCC(=O)N2CCCC2)c2ccccc2n1	ALDH1A1 inh 3.2µM
CCc1nnc(NC(=O)CCNC(=O)c2ccccc2Cl)s1	none (no result: HPGD inh, PNC inhibitor)
CC(=O)c1c(C)[nH]c(C(=O)N2CCN(C(=O)c3ccco3)CC2)c1C	PNC inhibitor inconclusive
CC(C)C(=O)NC(=S)Nc1ccc(S(=O)(=O)Nc2ccccc2)cc1	ALDH1A1 inh inconclusive, PNC inhibitor inconclusive
CC(=O)Nc1ccc(OCc2nnc(-c3ccc(Cl)cc3)o2)cc1	none (no result: HPGD inh, PNC inhibitor)
CCn1c2ccccc2c2cc(N=C3SC(CC(=O)Nc4ccccc4OC)C(=O)N3C)ccc21 (centres undefined)	none
Cc1sc(NC(=O)C2CCCCC2C(=O)O)c(C(N)=O)c1C (centres undefined)	none
Cc1ccnc(NC(=O)C2CCC(CNc3c(N4CCCC4)c(=O)c3=O)CC2)c1 (centres undefined)	none
COc1cccc(Oc2ccc(N/C=C/C(=O)C(C)(C)C)cc2)c1	ALDH1A1 inh 10µM
COc1ccc(CC2C(=O)OC(C)(C)OC2=O)cc1	none
CN(C)CCCN(C(=O)/C=C/c1cccs1)c1nc2ccc(F)cc2s1	none (no result: HPGD inh, PNC inhibitor)
C=CCn1c(N)c(C(=O)NCc2cccnc2)sc1=S	ALDH1A1 inh inconclusive
COC(=O)c1c(NC(=O)COC(=O)CNC(=O)C2CCCCC2)sc(C)c1C	none
CCCC/C(O)=C1\C(=O)CC(C)(C)CC1=Nc1ccccc1OC	none
CCOC(=O)C1CCN(C(=O)c2ccc(CNS(=O)(=O)c3ccc(OC)cc3)cc2)CC1	none (no result: HPGD inh, PNC inhibitor)
COC(=O)C1=NNC2(C)C(=O)N(c3ccc(C)cc3)C(=O)C12 (centres undefined)	none (no result: HPGD inh, PNC inhibitor)
COc1ccc(CC2CCOC2=O)cc1 (centres undefined)	PNC inhibitor -127
CCn1cc(CNC(=O)c2c(-c3c(Cl)cccc3Cl)noc2C)c(C)n1	none
CCOC(=O)c1ccc(NC(=O)c2n[nH]c(=O)c3ccccc23)cc1	none (no result: HPGD inh, PNC inhibitor)
Cc1nc(CCN2C(=O)c3ccccc3C2=O)cs1	PNC inhibitor -111
Cc1ccc(S(=O)(=O)NC2CCC(C(=O)O)CC2)cc1 (centres undefined)	ALDH1A1 inh inconclusive, PNC inhibitor -103
CCN(CC)S(=O)(=O)c1cccc(NC(=O)COC(=O)/C=C/c2ccco2)c1	ALDH1A1 inh 25.1µM
N#C/C(=C(\O)c1ccco1)c1ccccn1	ALDH1A1 inh 25µM
CN(C)Cc1nnnn1-c1cccc(-n2nnnc2CN(C)C)c1	none (no result: HPGD inh, PNC inhibitor)
COc1ccc(CCNC(=O)Cn2cnc3scc(-c4ccccc4)c3c2=O)cc1OC	none (no result: HPGD inh, PNC inhibitor)
COC(=O)/C=C/c1oc2ccccc2c1C	none (no result: HPGD inh, PNC inhibitor)
COCC(C)N=C1NN=C(c2cccs2)C(CC(=O)O)S1 (centres undefined)	ALDH1A1 inh 12.6µM (no result: HPGD inh, PNC inhibitor)
CCOc1ccc(/C=C/C(O)=C2/C(=O)NC3(C)CC2c2ccccc2O3)cc1OC (centres undefined)	none (no result: HPGD inh, PNC inhibitor)
Cc1cccc(N(CC(=O)O)CC(=O)O)c1	PNC inhibitor inconclusive
COc1ccc(S(=O)(=O)n2nc(-c3cc(OC)c(OC)c(OC)c3)cc2N)cc1OC	none
COC(=O)c1ccc(COc2ccccc2/C=C(\C#N)C(=O)Nc2ccc(C)cc2)cc1	PNC inhibitor inconclusive
Cc1ccc(S(=O)(=O)N2CCCCC2)cc1NS(=O)(=O)c1cccc(C(=O)O)c1	ALDH1A1 inh inconclusive, PNC inhibitor inconclusive
CCc1c(O)nc(SCC(=O)NC(C)(C)C)n(-c2ccccc2)c1=O	none
CCOC(=O)c1ccc(NC(=S)NCCC2=CCCCC2)cc1	ALDH1A1 inh inconclusive, HPGD inh 14.1µM
Cc1ccc(C(=O)COC(=O)CNC(=O)COc2ccccc2C)cc1C	none
Cc1cccc(N2CCN(C(=O)c3ccc(CNc4c(N5CCC(C)CC5)c(=O)c4=O)cc3)CC2)c1C	none (no result: HPGD inh, PNC inhibitor)
COc1cc(C(=O)NCCOc2ccc(F)cc2)c(Br)c(OC)c1OC	none (no result: HPGD inh, PNC inhibitor)
NC(=O)c1c(NC(=S)Nc2ccc(F)cc2)sc2c1CCCC2	ALDH1A1 inh 10µM (no result: HPGD inh, PNC inhibitor)
O=C1CCC(NC(=O)c2ccccc2)C(=O)N1 (centres undefined)	none (no result: HPGD inh, PNC inhibitor)
CC(=NCc1cccc(Cl)c1)c1nc(-c2ccco2)oc1O	ALDH1A1 inh 18µM
Cc1cccc(-n2c(=S)[nH]c3nc4c(cc3c2=O)COC(C)(C)C4)c1	ALDH1A1 inh 0.71µM (no result: HPGD inh, PNC inhibitor)
O=C(CSC1CC(=O)N(c2ccc(C(=O)O)cc2)C1=O)Nc1ccc2ccccc2c1 (centres undefined)	none (no result: HPGD inh, PNC inhibitor)
COc1ccccc1OCCCn1cc(C#N)c2ccccc21	PNC inhibitor -82
Cc1ccc(NC(=S)NCCC2=CCCCC2)cc1	none (no result: HPGD inh, PNC inhibitor)
Cc1ccc(-c2nnn(CC(=O)N(Cc3cccs3)C(C(=O)NC(C)(C)C)c3ccco3)n2)o1 (centres undefined)	ALDH1A1 inh inconclusive
CSC[C@@H]1NC(=S)N(c2ccc(C)cc2)C1=O	none
COc1ccc(C2N(Cc3ccccc3)CCN2Cc2ccccc2)cc1[N+](=O)[O-]	none (no result: HPGD inh, PNC inhibitor)
CCOC(=O)c1[nH]c(C)c(C(=O)NCC2CCCO2)c1C (centres undefined)	ALDH1A1 inh inconclusive
CCC1Oc2ccc(C)cc2N(CC(=O)N(Cc2cccnc2)Cc2ccc(C)o2)C1=O (centres undefined)	ALDH1A1 inh 3.2µM, HPGD inh 28µM
Cc1ccc(Nc2nnc(SCC(=O)Nc3cccc(S(=O)(=O)N4CCCCC4)c3)s2)cc1	none
CC1CC[C@@]2(OC1)OC1CC3C4CC[C@@H]5CC(O)CC[C@@]5(C)C4CC[C@]3(C)C1C2C (some centres undefined)	none (no result: PNC inhibitor)
O=C(CCS(=O)(=O)c1ccc(Br)cc1)Nc1cc(F)ccc1F	ALDH1A1 inh 22µM
CC/C=C\C/C=C\C/C=C\C/C=C\C/C=C\CCCC(=O)O	none (no result: PNC inhibitor)
O=C(NCC1COc2ccccc2O1)C1CCC(CNc2c(N3CCCCC3)c(=O)c2=O)CC1 (centres undefined)	HPGD inh 14µM, PNC inhibitor inconclusive
COCCNC(=O)c1cc(-c2ccccc2OC)on1	ALDH1A1 inh inconclusive, HPGD inh inconclusive
CC(=O)N1CCc2cc(Br)cc(S(=O)(=O)CCC(=O)N3CCN(c4ccccn4)CC3)c21	none (no result: HPGD inh, PNC inhibitor)
Cc1noc(C)c1C(=O)N1CCC[C@@]2(CCN(C(=O)Nc3cccc(C#N)c3)C2)C1	none (no result: PNC inhibitor)

Screens deposited in PubChem BioAssay by National Center for Advancing Translational Sciences (NCATS).
